Platelet DG rel – inhibitors of platelet dense granule secretion, primary screen, cell-based, MLPCN, human platelets | inhibition, %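 (compounds screened at 7.5 µM in platelet-rich plasma)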 | 0.22% of 300,000 active | human platelet-rich plasma, SFLLRN dense granule ATP release, luminescence;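 active = mean replicate score, as percent of positive control, at or above 50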
TWEAK-Fn14 inh – inhibitors of TWEAK-Fn14 signaling, primary screen, luciferase reporter cells, uHTS; 2% of 360,000 active; TWEAK-stimulated Fn14 reporter cells, luciferase luminescence, 8 h; inhibition, % at 10 µM; in the data active = inhibition above about 50%
HSP90 refold inh – HSP90 inhibitors, primary screen, cell lysate, luminescence | Heat shock protein HSP 90 (rabbit reticulocyte lysate; luciferase refolding) | Rabbit reticulocyte lysate, luciferase refolding luminescence, 3 h | inhibition, % at 5.6 µM | 0.91% of 290,000 active;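 active = inhibition above the screen-wide mean plus 3 SD, computed separately per campaign, cut at about 16% in these data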;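 also: inhibitors lower the luminescence because luciferase stays unfolded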
TROY signal inh – inhibitors of TROY-driven NF-kB signaling, primary screen, Q293 LMP1-TROYcd cells, NF-kB luciferase, uHTS; Q293 LMP1-TROYcd NF-kB luciferase reporter, 4 h; inhibition, % at 10 µM; 0.98% of 360,000 active;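 active = compounds whose plate-normalised and pattern-corrected inhibition of the luciferase reporter signal at the single screening dose is 50% or more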
PPC-1+TRAIL kill – compounds killing PPC-1 cancer cells with TRAIL present, primary screen, TRAIL potentiator project, ATPLite luminescence, uHTS; cell killing (% activity), % at 4 µM or 5 µM; 0.41% of 220,000 active; AID 1443, 2008; PPC-1 cells + TRAIL, ATPLite viability luminescence;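 active = cell killing above 50% in the first pass at 4 µM, then a duplicate retest at 5 µM averaging 50% or more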
C8 TRAIL sens – viability loss with TRAIL in NB7+C8 cells, primary screen, TRAIL sensitizer project, cell-based, ATPlite luminescence; inhibition (viability loss, TRAIL sensitization), % at 10 µM; 1% of 360,000 active;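 active = compounds causing at least 50% loss of cell viability in the single-dose screen, relative to plate controls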
Numbers stand for hits; - = inactive; . = no result given; ! = not active in a repeat. Hits are enriched below; roughly 3.5% of the tested compounds scored in any of these assays.

SMILES | Platelet DG rel | TWEAK-Fn14 inh | HSP90 refold inh | TROY signal inh | PPC-1+TRAIL kill | C8 TRAIL sens
Clc1ccc(-c2cn3nc4c(nc3n2)CCCC4)cc1 | - | - | - | - | - | -
O=C1/C(=C\c2cc(Cl)c(O)c(Cl)c2)SC(=S)N1Cc1ccccc1 | - | 61 | - | 70 | . | -
CCCC1NC(=O)c2cccnc2-n2c1nc1ccc(C)cc1c2=O (centres undefined) | . | - | . | - | . | -
CC(C)Nc1nc(Nc2ccccc2Cl)c2sccc2n1 | . | 64 | . | - | . | -
Cc1nn(C2CCS(=O)(=O)C2)c(Cl)c1/C=C/C(=O)OCC(=O)c1cc(C)n(-c2ccc(F)cc2)c1C (centres undefined) | - | 59 | - | - | - | -
COc1ccc(NS(=O)(=O)c2cccc(NC(=O)CCC(=O)c3ccc(Cl)cc3)c2)cc1 | - | 75 | - | - | - | -
CC(CCc1ccccn1)(CCc1ccccn1)C(=O)c1ccccc1 | . | - | . | - | . | -
COc1cc(/C=C2\SC(=S)NC2=O)ccc1OS(=O)(=O)c1ccccc1 | - | . | - | . | - | .
C=C1C(=O)O[C@@]23[C@H]1CC[C@@H](C)[C@@H]2CC[C@@]1(C)O[C@@H]31 | . | - | . | - | . | -
Cc1c(C(=O)Nc2ccncc2)sc2nc(-c3ccccc3)cn12 | - | 68 | - | - | - | -
CSCCC(NS(=O)(=O)c1ccc(Cl)cc1)C(=O)OCC(=O)c1c(C)[nH]c2ccccc12 (centres undefined) | - | 62 | - | 82 | - | -
CN(C)CCCNC(=O)/C(=C/c1ccc(-c2ccc([N+](=O)[O-])cc2)o1)NC(=O)c1ccccc1 | - | - | - | - | . | -
Cc1ccccc1OCC(=O)N/N=C/c1cccc(Oc2ccc([N+](=O)[O-])cc2[N+](=O)[O-])c1 | - | 63 | - | - | - | -
CCN(CC)C(=O)CSc1nnc(-c2ccc(F)cc2)n1N | - | - | - | - | - | -
CCCCn1c(NS(=O)(=O)c2ccc(C)cc2)c(S(=O)(=O)c2ccccc2)c2nc3ccccc3nc21 | - | - | - | 64 | - | 78
CCCCN([C@H](CO)C(C)C)S(=O)(=O)c1ccccc1Br | . | - | . | - | . | -
Cc1cc(C(=O)COC(=O)c2cc(O)c3ccccc3c2O)c(C)n1CC1CCCO1 (centres undefined) | . | 79 | - | - | - | -
CCN1C[C@@H]2[C@@H]3C(=O)N(C)C(=O)[C@@H]3[C@](CC)(C1=O)N2C(=O)c1ccc(F)cc1 | . | - | . | - | . | -
Cc1ccc(CSC(Nc2ccc(F)cc2)=C(C#N)C#N)cc1 | - | 52.7 | - | - | - | -
Cc1ccc(-c2ccc(=O)n(CCC(=O)NCCN3CCCCC3C)n2)cc1 (centres undefined) | - | 87 | - | . | - | -
CN(C)/C(=N\S(=O)(=O)c1ccc(F)cc1)c1ccccc1 | - | - | - | - | . | -
N#C/C(=C/c1ccc(Sc2nc3ccccc3[nH]2)o1)c1cccc(Br)c1 | - | - | - | 68 | - | -
C#Cc1cccc(Nc2nc(NC(C)C)nc3ccsc23)c1 | . | 53 | . | - | . | -
COc1ccc(C(CC(=O)c2ccccc2)CC(=O)c2ccccc2)cc1 | - | - | - | - | - | -
CC(=O)Nc1cccc(C(=O)N2CCN(S(=O)(=O)Cc3ccccc3)CC2)c1 | . | - | . | - | . | -
SMILES | Platelet DG rel | TWEAK-Fn14 inh | HSP90 refold inh | TROY signal inh | PPC-1+TRAIL kill | C8 TRAIL sens
CC(C)(CO)NCC(O)COc1ccc2c(c1)CCC2 (centres undefined) | 51 | - | - | - | - | -
CCOC(=O)c1nnc(-c2ccc(C)cc2)nc1Sc1cccc(Cl)c1 | - | - | - | - | - | -
Cc1ccc(-c2nc(=S)c3c(n2Cc2cccnc2)CC(C)(C)OC3)cc1 | - | 74 | - | - | - | -
Oc1ccc(/C=N/NC(=S)Nc2cccnc2)cc1 | - | - | - | - | - | 71
COc1ccc(NC(=O)C2Cc3c(-c4cccc(C(C)=O)c4)ccnc3O2)cn1 (centres undefined) | . | - | . | - | . | -
COc1ccc(N(C(=O)Cc2cccs2)C(C(=O)NC2CCCC2)c2ccncc2)cc1OC (centres undefined) | - | - | - | - | . | -
O=C(Oc1c(-c2ccccc2)c(=O)n2c3c(cccc13)CC2)c1ccc(Cl)cc1 | - | - | - | 53 | - | -
CNC(=O)c1[nH]cnc1C(=O)N[C@@H](Cc1ccccc1)C(=O)OC(C)(C)C | - | - | - | - | - | -

Screening data deposited in PubChem by several laboratories.
